{
  "source": "ChEMBL document CHEMBL3988442",
  "about": "“University of Dundee, Small-Polar-MMV Screening Library” (2021)",
  "note": "Among all 48,000 compounds or so, about 13,000 (27%) showed an effect of 50% or more. The list shows a part of the results.",
  "data": [
    {"test_system": "Wolbachia pipientis", "test": "Anti-Wolbachia Cell-Based Screen", "assay_type": "functional", "design": "scale not given: in the data most compounds retested in dose-response had high values", "details": "5 µM", "units": {"Percent Effect": "%"}, "values": [
      {"smiles": "CC1=N[C@@]2(CC[C@@H]3CN(CC4CC4)C[C@@H]32)C(=O)N1CC(C)C.O=C(O)C(F)(F)F", "Percent Effect": -11.12},
      {"smiles": "CCSCCOC(=O)CCCc1ccc2c(c1)CC(=O)N2", "Percent Effect": -3.889},
      {"smiles": "COCc1cncc2c1CCN(C(=O)c1ccsc1)C2", "Percent Effect": -1.861},
      {"smiles": "Cn1ccnc1NC[C@@H]1CCC[C@@H]2CN(CC3CC3)C[C@@H]21.O=C(O)C(F)(F)F", "Percent Effect": 12.38},
      {"smiles": "O=c1[nH][nH]cc1-c1ccnc(NCCc2cccc(O)c2)n1", "Percent Effect": 135},
      {"smiles": "Cc1ccc(-c2ccnc(NC(C)c3ncc[nH]3)n2)c(C)n1", "note": "(stereo not given)", "Percent Effect": 7.863},
      {"smiles": "Cc1ccc2c(c1)SCC(=O)N2CC(=O)N1CCCC1c1cc(C)no1", "note": "(stereo not given)", "Percent Effect": 3.294},
      {"smiles": "O=C(O)C(F)(F)F.O=C(O)[C@]12CCCN(CC3CCOC3)C[C@H]1CN(c1ncccn1)C2", "note": "(stereo not given in full)", "Percent Effect": 119},
      {"smiles": "CCS(=O)(=O)NCCNc1cc(-n2cccc2)ncn1", "Percent Effect": 9.537},
      {"smiles": "CCc1cc(C(C)Nc2nc(-c3cccnc3)nc3c2CNC3)on1", "note": "(stereo not given)", "Percent Effect": -7.07},
      {"smiles": "CCN1CCN(C(=O)c2ccnc(N(C)C)c2)CC1", "Percent Effect": -10.63},
      {"smiles": "CN1CC(=O)N(c2cnn(C)c2)CC12CCN(Cc1nccn1C)C2.O=C(O)C(F)(F)F.O=C(O)C(F)(F)F", "note": "(stereo not given)", "Percent Effect": -9.756},
      {"smiles": "CCOc1c(Cl)cc(Cl)cc1CNCCCn1ccnc1", "Percent Effect": 7.909},
      {"smiles": "Cn1cccc1-c1cc(C(=O)N2CCCC2c2nccs2)[nH]n1", "note": "(stereo not given)", "Percent Effect": -11.21},
      {"smiles": "Cc1nc(CN2C(=O)CCC23CCN(Cc2ccoc2)CC3)cs1.O=C(O)C(F)(F)F.O=C(O)C(F)(F)F", "Percent Effect": 99.35},
      {"smiles": "COc1ccc(C(CN2CCN(C)CC2)Nc2ncccn2)cc1", "note": "(stereo not given)", "Percent Effect": -1.255},
      {"smiles": "CNC(=O)[C@H]1C[C@@H]2CCN(Cc3nccs3)C[C@H]2O1.O=C(O)C(F)(F)F", "Percent Effect": -7.914},
      {"smiles": "Cn1ncc2c1C(COCC1CC1)CN(Cc1nccs1)C2", "note": "(stereo not given)", "Percent Effect": -9.049},
      {"smiles": "CCC(CNS(=O)(=O)c1c[nH]cn1)Oc1ccccc1F", "note": "(stereo not given)", "Percent Effect": -7.945},
      {"smiles": "Cc1ccccc1C1(CNC(=O)NC(C)c2nncn2C)CC1", "note": "(stereo not given)", "Percent Effect": 118.5},
      {"smiles": "Cc1nccn1CCC1CCCCN1Cc1cnc(N(C)C)nc1", "note": "(stereo not given)", "Percent Effect": -18.73},
      {"smiles": "CC(O)CN1CCC(=O)N(Cc2ccccc2)Cc2ccccc21", "note": "(stereo not given)", "Percent Effect": 125.3},
      {"smiles": "Cc1cc(CNC(=O)NCC(O)c2cccc(F)c2)no1", "note": "(stereo not given)", "Percent Effect": -1.718},
      {"smiles": "CCC(CNC(=O)c1nc(=O)[nH][nH]1)Oc1ccccc1C(F)(F)F", "note": "(stereo not given)", "Percent Effect": -3.223},
      {"smiles": "Cc1cccc(Cc2cc(C)nc(C3CCCNC3)c2)c1", "note": "(stereo not given)", "Percent Effect": 70.21},
      {"smiles": "Cc1nnc(C(C)N2CCc3[nH]c4ccc(Cl)cc4c3C2)o1", "note": "(stereo not given)", "Percent Effect": 96.73},
      {"smiles": "COc1nc2c(cc1C(=O)N1CCCOC(Cn3cccn3)C1)CCC2", "note": "(stereo not given)", "Percent Effect": 0.1052},
      {"smiles": "O=C(NCCSC1CCCC1)c1cc(C2CC2)on1", "Percent Effect": 6.284},
      {"smiles": "NC(=O)c1csc(N2C[C@@H](CN3CCCCC3)[C@@H](CO)C2)n1", "Percent Effect": 104.1},
      {"smiles": "Cn1cc(CN2CCc3ncn(C)c3C2COCc2cccnc2)cn1", "note": "(stereo not given)", "Percent Effect": -2.593},
      {"smiles": "Cc1ccc(CNCC2Cn3nncc3CO2)s1", "note": "(stereo not given)", "Percent Effect": 98.39},
      {"smiles": "Cc1nnc(CSc2ccccn2)o1", "Percent Effect": -5.067},
      {"smiles": "CN(Cc1cnc(C(C)(C)C)nc1)Cc1nc2ccc(F)cc2[nH]1", "Percent Effect": 92.92},
      {"smiles": "O=C(O)C(F)(F)F.O=S(=O)(C1CC1)N1CC[C@]2(C[C@@H](Oc3ccccn3)CO2)C1", "Percent Effect": -7.855},
      {"smiles": "CC(C)c1nnc(NC(=O)CSCc2cc(=O)n3ccccc3n2)s1", "Percent Effect": 114.5},
      {"smiles": "Cc1ccc(N2C[C@H]3OCC[C@H]3[C@H](C(=O)NCC3CC3)C2)nn1.O=C(O)C(F)(F)F", "Percent Effect": 0.1783},
      {"smiles": "CCc1cnc(CN(C)C(=O)NC2CCN(C)C2=O)s1", "note": "(stereo not given)", "Percent Effect": 1.007},
      {"smiles": "Cc1cn2c(n1)CCC(NC(=O)CCn1cncn1)C2", "note": "(stereo not given)", "Percent Effect": -7.204},
      {"smiles": "CCOc1ccc(C(=O)CCC(=O)NCc2cncn2CC)cc1C", "Percent Effect": -8.028},
      {"smiles": "COc1cccc(CC(=O)N2CC[C@@H]3CN(C)S(=O)(=O)[C@@H]3CC2)c1", "Percent Effect": 102.6},
      {"smiles": "Cc1ncsc1C(=O)N(C)Cc1ccncc1", "Percent Effect": -15.3},
      {"smiles": "N[C@H]1CN(C(=O)c2ccccc2OCCc2ccccc2)C[C@@H]1C1CC1", "Percent Effect": 18.87},
      {"smiles": "COCCN(C)C(=O)Nc1cc2c(cc1SC)OCCO2", "Percent Effect": -4.661},
      {"smiles": "Cl.Cl.O[C@@H]1C[C@@](CNCc2ccc(Cl)cc2)(COc2cccnc2)C[C@@H]1O", "Percent Effect": -11.4},
      {"smiles": "Cc1ncc(CNC(=O)c2nn(C)c3c2CS(=O)(=O)CC3)s1", "Percent Effect": 8.614},
      {"smiles": "CN(C)c1ccc(C(=O)N2CCCC2c2cnn(C)c2)nn1", "note": "(stereo not given)", "Percent Effect": 5.055},
      {"smiles": "COCCCN1CC2(CCC1=O)CCN(Cc1cc(C(C)C)no1)CC2", "Percent Effect": -3.554},
      {"smiles": "CCC[C@H]1CN(Cc2ccc(N(C)C)nc2)C[C@@H]1NC(=O)CSC", "Percent Effect": -2.183},
      {"smiles": "CC1(C)CC(N2Cc3nc(N4CCOCC4)ncc3C2=O)CC(C)(C)N1", "Percent Effect": 10.47},
      {"smiles": "CCOCc1nc2c(c(N3CC=CC3)n1)CCN(C1CCOCC1)CC2", "Percent Effect": -25.57}
    ]}
  ]
}
